# Laboratory results from the supplement of paper PMC6897291.
# Structures can show the parent of a compound that is named as a salt.
# Test system: RIVA
# Assay: growth inhibition by drug alone (1 - RLU/untreated control) (fraction); higher = stronger inhibition
# Settings: 10 nM; time (day): 6; 177Lu-lilotomab satetraxetan 0 ug/ml
# How it was run: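 Plates pre-printed with the Selleck Cambridge Cancer Compound library at 10/100 nM (RIVA) or 10/1,000 nM (U-2932) received 3,000 cells/well. These cells had been washed after 18 h untreated or with a radiolabelled anti-CD37 antibody conjugate (~600 MBq/mg; 0.5 µg/ml RIVA, 1 µg/ml U-2932). Growth inhibition was obtained from RealTime-Glo luminescence in relation to untreated no-drug wells. Each daily read from day 3, taken after 1 h at 37°C, was converted as 1 − RLU/mean of 48 such wells per plate.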
row,SMILES,growth inhibition by drug alone
1,Nc1nc2[nH]cc(CCc3ccc(C(=O)N[C@@H](CCC(=O)O)C(=O)O)cc3)c2c(=O)[nH]1 [Pemetrexed],-0.489
2,COc1cc2nccc(Oc3ccc(NC(=O)Nc4cc(C)on4)c(Cl)c3)c2cc1OC [Tivozanib (AV-951)],-0.222
3,CCC(=O)N1CCN(c2ccc(-n3c(=O)ccc4cnc5ccc(-c6cnc7ccccc7c6)cc5c43)cc2C(F)(F)F)CC1 [Torin 1],-0.398
4,COc1cccc2c1C(=O)c1c(O)c3c(c(O)c1C2=O)C[C@@](O)(C(=O)CO)C[C@@H]3O[C@H]1C[C@H](N)[C@@H](O)[C@H](C)O1 [Epirubicin Hydrochloride],0.0473
5,Clc1ccc(Nc2nnc(Cc3ccncc3)c3ccccc23)cc1 [Vatalanib dihydrochloride (PTK787)],-0.232
6,COc1cc2nccc(Oc3ccc(NC(=O)C4(C(=O)Nc5ccc(F)cc5)CC4)cc3)c2cc1OC [XL-184 free base (Cabozantinib)],-0.315
7,C[C@@H](O[C@H]1OCCN(Cc2n[nH]c(=O)[nH]2)[C@H]1c1ccc(F)cc1)c1cc(C(F)(F)F)cc(C(F)(F)F)c1 [Aprepitant (MK-0869)],-0.358
8,COc1cc2c(cc1O)CC[C@@H]1[C@@H]2CC[C@]2(C)[C@@H](O)CC[C@@H]12 [2-Methoxyestradiol],-0.422
9,CNCc1ccc(-c2[nH]c3cc(F)cc4c3c2CCNC4=O)cc1,-0.165
10,CC[C@@]1(O)C(=O)OCc2c1cc1n(c2=O)Cc2cc3c(CN(C)C)c(O)ccc3nc2-1 [Topotecan HCl],0.801
